# Assay outcomes: PubChem BioAssay, Johns Hopkins Ion Channel Center
# TMEM16A inh: blocks the mouse calcium-activated chloride channel TMEM16A; HEK293 TMEM16A/YFP iodide influx fluorescence, ionomycin; normalized B-score (activity score, 25-100; higher = stronger inhibition) at 10 µM; 310,000 compounds, 1.2% hits; Q8BHY3;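 active = ratio plate-corrected score three or more library SD toward inhibition, starting fluorescence score within five deviations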;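 also: score derived from kinetic fluorescence span divided by baseline fluorescence per well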
# CHT block: inhibitors of human choline transporter CHT; Q9GZV3; CHT-expressing cells, membrane potential dye, choline response; hits give low values; B-score at 10 µM; 310,000 compounds, 0.86% hits; AID 488975;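 active = B-score over 3 SD under the library average, and starting fluorescence ratio not unusually high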;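 also: choline stimulus applied at its EC90 after an EC20 pre-addition; B-score computed on integrated fluorescence ratio after choline addition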
# TMEM16A act: activators or potentiators of mouse TMEM16A chloride channel; HEK293 TMEM16A/YFP-H148Q/I152L, iodide quench fluorescence; hits give low values; 340,000 compounds, 0.3% hits; B-score at 10 µM; Q8BHY3; AID 623877;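 active = fluorescence-ratio B-score plate-corrected deviation score at least 3 library SD below zero, with starting fluorescence score within 5 deviations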;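 also: channel opened by trigger with iodide after compound preincubation; score built on the fluorescence ratio of max minus min over baseline; more negative score means more quench and so TMEM16A activation or potentiation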
# CHT allo act: allosteric activators of human choline transporter CHT; Q9GZV3; CHT-expressing cells, membrane potential dye, choline EC20; hits give high values; LV-AA mutant CHT in HEK293 cells; B-score at 10 µM; 310,000 compounds, 0.49% hits; AID 488977;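 active = initial fluorescence not abnormally high and integrated response B-score, plate-corrected, over 3 SD above library mean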
# CHT inh conf: human CHT inhibition, confirmatory screen | shares compounds with CHT block | 2,400 compounds, 70% hits | CHT-expressing cells, choline membrane potential dye; LV-to-AA substituted CHT, HEK293 cells | CHT activity remaining % of control (hits give low values), % at 10 µM;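 active = choline transporter activity left, mean of duplicates at 10 µM, below buffer-only control mean minus 3 SD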;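 also: depolarization triggered by choline at its EC90 following an EC20 pre-addition; 0% = hemicholinium-3 full block and 100% = buffer-only control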
# HEK293 MPD ctr: activity in parental HEK293 cells lacking CHT. membrane potential dye, choline response; active = decrease or increase beyond buffer ±3SD. 2,400 compounds, 4% hits. membrane potential ratio readout (active if shifted either direction beyond buffer ±3SD; no single direction) at 10 µM. shares compounds with CHT block. AID 493222;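 also: parental cells lack the transporter so any hit is non-specific; ratio is peak minus trough fluorescence over baseline after EC90 choline challenge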
# The depositor's hits bear a star; i = inactive; / = not tested or not shown. An excerpt weighted towards active compounds, which were near 2.3% of everything screened.
SMILES,TMEM16A inh,CHT block,TMEM16A act,CHT allo act,CHT inh conf,HEK293 MPD ctr
Cc1nnc(NCc2cccc(Cl)c2)c2ccccc12,i,-10.2*,i,i,20.0%*,i
O=c1c2ccccc2nc(-c2ccccc2)n1Cc1ccco1,i,-6.04*,i,i,69.8%*,i
CC(C)(C)S(=O)(=O)/C(C#N)=N/Nc1ccc(S(N)(=O)=O)cc1,i,i,i,i,/,/
Cc1cccc(S(=O)(=O)Nc2cc(Cl)ccc2N2CCOCC2)c1,/,/,i,/,/,/
CC(C)CCC[C@@H](C)[C@H]1CC[C@H]2[C@@H]3C(=O)C=C4C[C@@H](O)CC[C@]4(C)[C@H]3CC[C@]12C,i,i,i,i,/,/
N#Cc1ccc(C2=NC(C(F)(F)F)(C(F)(F)F)c3c(n(Cc4ccco4)c(=O)[nH]c3=O)N2)cc1,100*,-10.8*,i,i,56.5%*,i
C[C@@H](NCCc1ccc(O)cc1)[C@@H](O)c1ccc(O)cc1,i,-4.95*,i,i,47.3%*,i
CC(C)n1c(=S)[nH]c2cc(Cl)ccc21,i,-6.88*,i,i,51.8%*,i
O=C(O)c1ccc(N=C2c3ccccc3-c3ccccc32)cc1,/,/,i,/,/,/
CCOC(=O)c1c(CSc2ccccc2)n(C)c2ccc(O)c(CN3CCN(C)CC3)c12,i,-7.63*,i,i,31.4%*,i
Cc1ccc(/C=C2\SC(=S)N(c3c(C)n(C)n(-c4ccccc4)c3=O)C2=O)cc1,i,-5.36*,i,i,59.9%*,i
Cc1c(O)cc2n(c1=O)-c1ccc(Cl)cc1C2(C)C,i,i,i,i,/,/
CCc1ccc(OCc2cccc(C(=O)N/N=C\c3cnn(C)c3C)c2)cc1,/,/,i,/,/,/
CSc1ccc(C(=O)C2CCCN(C(=O)c3nonc3C)C2)cc1 (configuration not stated),i,-5.67*,i,i,59.6%*,i
CCc1ccc(NCc2nc(-c3ccccc3)no2)cc1,i,-5.73*,i,i,58.2%*,i
Cc1ccc2oc(C(=O)NCC3CCOCC3)c(C)c2c1,i,i,i,i,/,/
Cc1ccc(S(=O)(=O)c2nc(S(=O)(=O)c3ccc(C)cc3)c(N3CCN(CCO)CC3)s2)cc1,i,i,i,i,/,/
CCOC(=O)c1c(C)[nH]c(C(=O)OCC(=O)N(C)CC(=O)Nc2ccccc2Cl)c1C,i,i,i,i,/,/
COc1ccc(OC)c(NC(=O)c2cc(S(=O)(=O)N3CCCC3)cn2C)c1,i,i,i,i,/,/
CC1=NN(C(=O)CSCc2ccccc2)C(O)(c2ccc(Cl)cc2)C1 (configuration not stated),i,-6.51*,i,i,i,i
CSc1nnc(-c2sccc2OCc2ccccc2)n1C,i,-7.27*,i,i,54.8%*,-9.55*
O=C1CC2(CCN(C(=O)c3ccccc3[N+](=O)[O-])CC2)Oc2ccccc21,i,i,i,i,/,/
CN(C)CCCn1c(=O)n(C2CCCCC2)c(=O)c2c3c(sc21)CCCCC3,i,-7.98*,i,i,35.5%*,i
COc1ccc(C(=O)N(C)CCCC2CCCC2)cc1OC1CCN(C(C)C)CC1,i,-6.96*,i,i,23.2%*,i
CCC(C)c1ccc(NC(=S)NC(C)C2CCCO2)cc1 (configuration not stated),i,-8.32*,i,i,47.1%*,i
SMILES,TMEM16A inh,CHT block,TMEM16A act,CHT allo act,CHT inh conf,HEK293 MPD ctr
CCCCN(CCCC)c1cn[nH]c(=O)c1Cl,i,-6.58*,i,i,66.3%*,i
O=C(O)c1ccc(N2C(=O)CC(SC(=NCc3ccc4c(c3)OCO4)Nc3ccccc3)C2=O)cc1 (configuration not stated),i,i,i,i,/,/
CCCCNC(=O)c1sc(=S)n2c1[nH]c(=O)c1ccc(C(=O)NCCc3ccc(OC)c(OC)c3)cc12,i,i,i,i,/,/
COC(=O)c1sccc1NC(=O)c1c(Cl)cnn1C,i,i,i,i,/,/
CC(C)(C)CC(C)(C)NC(=S)Nc1ccc2nc(-c3ccccn3)c(-c3ccccn3)nc2c1,i,-8.36*,i,i,45.2%*,i
Cc1sc2ncnc(NCc3ccco3)c2c1C,i,-5.4*,i,i,64.6%*,i
CCOc1cc(/C=N\NC(=O)c2ccc(C)nc2)ccc1OC(=O)c1ccc(F)cc1,i,i,i,i,/,/
Cc1ccc(NC(=O)c2ccc(CN3CC(=O)N4CCCCC4C3=O)cc2)c(C)c1 (configuration not stated),i,-5.49*,i,i,9.5%*,i
O=c1cc(CNc2ccc(Br)cc2)nc2sccn12,i,-5.4*,i,i,59.2%*,i
CC1C=CC=CC=CC=CC=CC=CC=CC(OC2OC(C)C(O)C(N)C2O)CC2OC(O)(CC(O)CC(O)C(O)CCC(O)CC(O)CC(=O)OC(C)C(C)C1O)CC(O)C2C(=O)O (configuration not stated),/,/,i,/,/,/
O=C(NN1C(=O)/C(=C/c2ccc(O)c([N+](=O)[O-])c2)SC1=S)c1ccccc1Cl,i,-5.41*,i,i,i,i
COc1ccc(/C=C/C(=O)NC(C)CCc2ccccc2)cc1OC (configuration not stated),i,i,i,i,/,/
CN1/C(=C\C=C(/C#N)C(=O)Nc2ccc(Cl)cc2)C(C)(C)c2ccccc21,i,i,i,i,/,/
CC(C)Sc1sc(C(=O)O)c(-c2ccc(Cl)cc2)c1C#N,i,-5.65*,i,i,61.4%*,i
CCOC(=O)c1sc(=S)n(-c2ccccc2)c1N(C(C)=O)C(C)=O,i,-6.23*,i,i,65.4%*,i
COc1ccc2[nH]cc(/C=C/c3cc[n+](C)cc3)c2c1,i,i,i,i,/,/
O=C1OCCC1Sc1nnc(-c2ccccc2Cl)n1Cc1ccccc1 (configuration not stated),i,-6.89*,i,i,i,i
CCCCCCCCC[n+]1cccc2c3ccccc3ccc21,100*,-6.78*,i,i,59.0%*,i
O=S(=O)(Nc1nc2ccccc2nc1N1CCc2ccccc2C1)c1ccc(Br)cc1,i,i,i,i,/,/
CCOC(=O)c1c(CN2CCCCC2)n(C)c2cc(Br)c(OC)cc12,i,i,i,i,/,/
COc1ccccc1CCC(=O)OCC(=O)NC1CC1,i,i,i,i,/,/
